Source: PubChem BioAssay AID504847 (National Center for Advancing Translational Sciences (NCATS), 2011)
Values joined by “and” are separate entries in the source; they are usually repeats but may differ in a detail not shown here. Identical values can stand only once. The campaign covered roughly 400,000 compounds. About 3,700 (0.93%) were called active. About 3% were inconclusive and are not listed. This excerpt belongs to a sample that is enriched for actives. Unmarked numbers belong to inactive results. The call rests on the fitted dose curve; in most records, active means well fitted inhibition curve with a large enough effect; inconclusive means small, poorly fitted or top-dose-only effect, or another doubt; inactive means no such curve, though single readings can be large or run the other way.

Target: Vitamin D3 receptor (Homo sapiens) (UniProt P11473)
Assay: Inhibitors of the vitamin D receptor (VDR): qHTS
Details: VDR-SRC2-3 peptide fluorescence polarization, 2 h; max response, negative = inhibition: hits give low values
Source text: The vitamin D receptor (VDR) is a ligand-activated transcription factor and is partially responsible for the regulation of the endocrine system. This includes the transcriptional regulation of genes involved in the production of the parathyroid hormone (PTH) and the regulation of the blood calcium level. High levels of PHT can cause hypercalcemia in the case of primary and tertiary hyperparathyroidism. The VDR-mediated gene regulation, activated by its ligand 1,25-dihydroxyvitamin D3 (1,25-(OH)2D3), is governed by the recruitment of coactivators. Our hypothesis is that small molecules, with the ability to inhibit the interaction between VDR and certain coactivators, are able to selectively modulate VDR-mediated transcription. Our long term objective is the application these VDR-coactivator inhibitors to study the role of VDR-coactivator binding for specific VDR regulated genes. Ultimately, these molecules can be developed into new treatments for hypercalcemic hyperparathyroidism. No small molecule or non-peptide inhibitors are known for the VDR-coactivator interaction.
In a collaboration between the University of Wisconsin, Milwaukee and the NIH Chemical Genomics Center (NCGC) a HTS-compatible enzymatic assay was developed. The assay uses fluorescence polarization as its read-out to measure the inhibition between VDR and coregulator peptide SRC2-3 exerted by small molecules. This assay was used to screen the NIH Molecular Libraries Small Molecule Repository (MLSMR).
NIH Chemical Genomics Center [NCGC]
NIH Molecular Libraries Probe Centers Network [MLPCN]
Assay Submitter (PI): Alexander Arnold, University of Wilwaukee
Both solutions are kept at 4 deg C and protected from light and dispensed using a Kalypsys dispenser. Then 23nl of compounds and controls are added with Kalypsys pintool. […] Plate is centrifuged at 1000 RPM for 15 seconds to remove any residual bubbles. The plate is then incubate at ambient room temperature for 2 hours.
On the % scale 0 is the no-effect control and ±100 the full control effect; potency means the concentration at half of the fitted maximal effect.

Vitamin D3 receptor (Homo sapiens), sequence (P11473 whole entry, looked up): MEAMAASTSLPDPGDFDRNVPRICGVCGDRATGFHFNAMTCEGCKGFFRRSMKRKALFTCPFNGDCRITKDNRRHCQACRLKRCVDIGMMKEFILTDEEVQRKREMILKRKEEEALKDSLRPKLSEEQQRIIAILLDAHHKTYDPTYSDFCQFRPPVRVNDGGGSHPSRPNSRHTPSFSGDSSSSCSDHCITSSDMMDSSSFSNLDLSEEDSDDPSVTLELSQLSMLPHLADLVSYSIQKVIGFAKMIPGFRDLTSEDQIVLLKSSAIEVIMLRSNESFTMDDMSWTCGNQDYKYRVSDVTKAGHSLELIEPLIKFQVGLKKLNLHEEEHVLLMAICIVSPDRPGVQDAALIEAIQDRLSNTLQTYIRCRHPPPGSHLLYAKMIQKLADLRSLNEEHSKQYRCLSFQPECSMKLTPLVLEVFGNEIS

SMILES | max response, negative = inhibition | Potency
c1ccc2c(c1)[I+]c1ccccc1-2 | -6.32% | –
N#CC(C#N)=Cc1cc(O)c(O)c([N+](=O)[O-])c1 | – | 44.7 µM (active)
CCN1C[C@@]2(COC)CC[C@H](OC)[C@]34[C@@H]1[C@]1(OCO[C@@]15C[C@@H](OC)C1C[C@H]3[C@H]5[C@@H]1OC)[C@H](O)[C@@H]24 | 1.56% | –
CNC(C)[C@@H](O)c1ccccc1 (stereo partly specified) | 2.28% | –
C=CCN1CCC2(C)c3cc(O)ccc3CC1[C@@H]2C (stereo partly specified) | 1.58% | –
C[C@]12CC[C@H](O)C[C@@H]1CC[C@H]1[C@H]2CC[C@]2(C)C(=O)CC[C@@H]12 | -9.44% and 0.624% and 3.94% | –
CC(=O)[O][Sn]([c]1ccccc1)([c]1ccccc1)[c]1ccccc1 | – | 2.24 µM (active)
C=CCN1C(=O)NC(=O)/C(=C/c2ccc(OCC(=O)Nc3ccc(C)cc3)cc2)C1=O | – | 70.8 µM (active)
CC[C@@H]1CN2CC[C@@H]1C[C@H]2[C@H](O)c1ccnc2ccc(OC)cc12 | 3.71% | –
COc1ccc(C2Oc3c(I)c(OC)cc(OC)c3CC2O)cc1OC (stereo unspecified) | -4.29% | –
Cc1cccc([C@H](C)c2cnc[nH]2)c1C | 7.28% | –
CCN1C[C@]2(C)CC[C@H](O)[C@@]34[C@@H]5CC6[C@@H](OC)C[C@@](O)([C@@H]5[C@@H]6O)[C@H](C[C@@H]23)[C@H]14 | 0.208% | –
C[C@@H]1C[C@@H]2O[C@H]2/C=C\C=C\C(=O)Cc2c(Cl)c(O)cc(O)c2C(=O)O1 | -4.25% | –
COC([CH2][Hg])CNC(=O)c1ccccc1OCC(=O)O (stereo unspecified) | – | 5.62 µM (active)
O=C(Nc1cccc(F)c1)N1CC[C@@]2(CCCN(C(=O)Oc3ccccc3)C2)C1 | 2.93% | –
CCCCCCCCc1[se]c2ccccc2c1Br | 0.449% | –
C1CC[C@H]([C@@]23C[C@H](C[C@H]4CCCN[C@H]42)[C@@H]2CCCCN2C3)NC1 | 1.42% | –
CN1CCCC(=C(c2cccs2)c2cccs2)C1 | 3.88% | –
Nc1ccc(-c2ccc(N)c(N)c2)cc1N | 7.8% | –
CN(C)C[C@H]1CCCC[C@]1(O)c1cccc(O)c1 | 1.62% | –
CCNC[C@H](O)c1cccc(O)c1 | -1.81% | –
COc1cc(Cn2c(N)c(C(=O)NCc3ccco3)c3nc4ccccc4nc32)cc(OC)c1OC | – | 79.4 µM (active)
Fc1ccc(C(OCCN2CCN(C/C=C\c3ccccc3)CC2)c2ccc(F)cc2)cc1 | -15.8% | –

SMILES | max response, negative = inhibition | Potency
CC[N+](C)(CC)CCC[n+]1c(-c2ccccc2)c2cc(N)ccc2c2ccc(N)cc21 | – | 8.91 µM (active)
COc1ccc2c3c1O[C@H]1C[C@@H](O)C=C[C@@]31CCN(C)C2 | 4.74% and -11.8% | –
Clc1ccc([C@@H]2C[C@H]3CC[C@@H]2N3)cn1 | 3.4% | –
CC(=O)NBr | -2.36% | –
COc1ccc2[nH]cc(CCNCc3ccc(Br)cc3)c2c1 | 5.83% | –
NC[C@H](O)c1ccc(O)cc1 | 6.55% | –
O=C(O)c1cc[c]([Sb](=[O])([OH])[OH])cc1[N+](=O)[O-] | -21.9% | –
CC(=O)OC1C2CCC3C1(CC(O)[C@@]1(O)[C@@H](CC(O)C1(C)C)[C@]3(C)O)C[C@@]2(C)O (stereo partly specified) | 0.185% | –
C[C@@]12CC[C@H]3[C@@H](CC[C@]4(O)C[C@H](O)CC[C@@]34C=O)[C@]1(O)CC[C@@H]2C1=CC(=O)OC1 | 6.85% | –
CC(C)(Cc1c[nH]c2ccc(Cl)cc12)NCCOc1ccccc1OCC1CC1 | -1.04% and 2.67% | –
N#Cc1c(Cl)c(Cl)c(Cl)c(C#N)c1Cl | – | 0.794 µM (active)
COc1cc2c(cc1OC)[C@@H]1C(=O)c3ccc(O)c(CC=C(C)C)c3OC1CO2 (stereo partly specified) | 10.7% | –
N[C@H](Cc1o[nH]c(=O)c1Cl)C(=O)O | 3.74% | –
C=CCN1CCC23c4c5ccc(O)c4O[C@H]2C(=O)CC[C@@]3(O)C1C5 (stereo partly specified) | -0.103% and 4.39% | –
CCC1(c2ccccc2)C(=O)NC(=O)N(C)C1=O (stereo unspecified) | 3.76% | –
CCOC(=O)C(O)(c1ccc(NC(=O)c2ccco2)c(OC)c1)C(F)(F)F (stereo unspecified) | 9.73% | –
CC[N+]1(CCOC(=O)C(O)(c2ccccc2)c2ccccc2)CCCCC1 | 4.12% | –
C[C@@H]1C[C@H]2CC[C@H](O2)[C@H](C)C(=O)O[C@@H](C)C[C@@H]2CC[C@@H](O2)[C@@H](C)C(=O)O[C@H](C)C[C@H]2CC[C@H](O2)[C@H](C)C(=O)O[C@@H](C)C[C@@H]2CC[C@@H](O2)[C@@H](C)C(=O)O1 | 8% | –
CO[C@@H]1C[C@@H](C[C@H]2CC[C@H](C)[C@@H]([C@@H](C)C(=O)O)O2)O[C@]2(O[C@](C)([C@H]3CC[C@@](C)(C4OC([C@H]5O[C@@](O)(CO)[C@H](C)C[C@@H]5C)C[C@@H]4C)O3)C[C@H]2C)[C@@H]1C (stereo partly specified) | 10.2% | –
COc1ccccc1-c1[se]c2ccccc2c1I | -10.1% | –
Cc1cccc(Cn2cccc(C(=O)Nc3ccc4c(c3)OCCO4)c2=O)c1 | 10.5% | –
COc1ccc2c3c1OC1CC(O)C=C[C@@]31CCN(C)C2 (stereo partly specified) | -3.65% | –
CCC(C)C(=O)O[C@@H]1C[C@@]2(C)C(c3ccoc3)OC(=O)CC23OC2(C)O[C@@]14[C@@]1(C)C(CC(=O)OC)C5(C)CC1(O)C(O)(C5OC(=O)C1(C)OC1C)C(OC(C)=O)[C@@]34O2 (stereo partly specified) | -0.0436% | –
